Data reported in PubChem BioAssay (NCI).
About 83,000 compounds went through this panel and 20% of them were active in at least one assay; those are over-represented in the sample as a whole.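 Results are percent growth after 48 hours of single-concentration exposure. 100 means growth as in untreated cells, lower positive values show inhibition; negative values down to -100 show cell death.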 A number with no mark means an inactive call. Calls of active or inactive are those of the source.

The compounds below were run on UO-31 renal (assay: NCI-60 one-dose screen, 48 h (100 = growth as untreated, 0 = no growth, -100 = all killed)). Conditions: 10 µM unless noted.
Procedure: Growth inhibition of the UO-31 human tumor cell line is measured as a screen for anti-cancer activity. Cells are grown in 96 well plates and exposed to the test compound for 48 hours. Compounds are tested at a single concentration, which is 10^-5 M for most compounds. The reported endpoint is percent growth (GI% or GIPRCNT), where numbers from 0 - 100% represent growth inhibition, and numbers from -100% - 0 represent cell death. For example, a value of 40 represents 60% growth inhibition. A value of 0 means no net growth occurred over the course of the experiment. A value of -40 indicates 40% of cells at the beginning of the experiment died by the end of the experiment. A value of -100 means all cells are dead at the end of the experiment.
NCI-60 Human Tumor Cell Lines Screen was performed using the standard one-dose NCI protocol, which is described in more detail at https://dtp.cancer.gov/discovery_development/nci-60/default.htm.
Compounds with GIPRCNT values below 10 were considered active. Activity score was based on GIPRCNT using the following formula: […]
Score is 0 for GIPRCNT values of 100 or above, 50 for GIPRCNT values of 0, and 100 for GIPRCNT values of -100.

SMILES | growth
CCN1C(=O)N(CC)C2Nn3c(s/c(=C\c4ccccc4Br)c3=O)=NC21 (stereo not given) | 55%
COc1ccc(-c2nc(/C=C3\C(=O)N(C)c4ccccc43)c3ccccn23)cc1 | 69.3%
CN1CCN(C(=O)[C@@]2(C)CC[C@]3(C)CC[C@]4(C)C(=CC[C@@H]5[C@@]6(C)CCC(=O)NC(C)(C)[C@@H]6CC[C@]54C)[C@@H]3C2)CC1 | 48.3%
COc1ccc2cc(-c3ccnc4c(N=Nc5ccc(Cl)cc5)c(N)nn34)ccc2c1 | 77.7%
Cc1ccc(/C=C/C(=O)c2ccc(-n3cc(CN4CCN(c5cc6c(cc5F)c(=O)c(C(=O)O)cn6C5CC5)CC4)nn3)cc2)cc1 | 61.8%
Cc1ccc(C(=O)c2ccc(CC(=O)N=Nc3c(O)[nH]c4ccc(Br)cc34)n2C)cc1 | 64.7%
Cc1c(Cl)cccc1C(=O)Nc1nc2c(s1)CN(C(=O)c1ccc(C(F)(F)F)cc1)CC2 | 44.4%
COc1cc(/C=C/C(=O)/C=C(O)/C=C/c2ccc(OC(=O)C34CC5CC(CC(C5)C3)C4)c(OC)c2)ccc1OC(=O)C12CC3CC(CC(C3)C1)C2 | 69.3%
NC(=O)c1cccc([C@@H]2O[C@H](CO)[C@@H](O)[C@H]2O)c1 | 52.1%
Cc1c(CC(=S)N2CCOCC2)nnn1-c1cccc(C(F)(F)F)c1 | 82.9%
O=C(O)c1ccc(-c2ccc(/C=N/Nc3nc(Nc4ccccc4)nc(N4CCCCC4)n3)o2)cc1 | 44.4%
Cc1ccc(-c2csc(N(C(=O)N3CCN(c4cc5c(cc4F)c(=O)c(C(=O)O)cn5C4CC4)CC3)c3ccccc3)n2)cc1 | 7.46% (active)
Cc1ccc(S(=O)(=O)c2nc(-c3ccccc3)oc2Sc2nc3ccccc3s2)cc1 | 64.3%
COc1cccc(NCc2nnc(Nc3ccc(Cl)cc3)c3ccccc23)c1 | -42.5% (active)
CCOC(=O)c1cc(C(=O)c2cc(OC)c(OC)c(OC)c2)n2ccccc12 | 50.6%
O=C(/C=C/c1cccc(Cl)c1Cl)Nc1ncc(Cc2ccccc2Cl)s1 | 44.6%
CCN(CC)CCCOc1ccc2ncnc(Nc3ccc(Oc4cccc(C(F)(F)F)c4)c(Cl)c3)c2c1 | 0.274% (active)
C=CCOC(=O)C1=C(C)N(CC)C(=O)NC1c1c(Cl)n(C)c2ccccc12 (stereo not given) | 76.1%
Cc1ccc(CNc2ccc3nc(CCC(C)C)[nH]c3c2)cc1 | 68.6%
Nc1nc(N)c(N=Nc2ccccc2)c(-c2ccccc2)n1 | 36%

SMILES | growth
O=C(N/N=C\c1cccc([N+](=O)[O-])c1)N/N=C/c1cccc([N+](=O)[O-])c1 | 86.8%
CN(C)CCN1C(=O)c2cccc3c(/C=C/CN4C(=O)c5cccc6cccc(c56)C4=O)ccc(c23)C1=O | 72%
CSc1nn2c(-c3ccc4ccccc4c3)ccnc2c1C#N | 16.7%
Cc1nnc(-c2ccc3c(c2)nc(/C=C/c2ccccc2)n3C2CCCCC2)o1 | 58.2%
Cn1cc(-c2csc(-c3cn(CCCN4CCOCC4)c4ccccc34)n2)c2cccnc21 | 71%
COc1cc(-c2nc3cc(Cl)c(Cl)cc3[nH]2)ccc1OCC(=O)N=Nc1c(O)[nH]c2ccc(Cl)cc12 | 89%
COc1ccc(C2CC(c3cc(OC)c(OC)c(OC)c3)=NO2)cc1OCCCCOc1cc2c(cc1OC)C(=O)N1CCC[C@H]1C=N2 (stereo not given in full) | 19.5%
COc1cccc(/C=N/NC(=O)c2ccccc2N2CCCC2)c1O | 30.4%
C#CCNC(=O)[C@]1(C)CCC[C@@]2(C)[C@H]1CC=C1C=C(C(C)C)CC[C@@H]12 | 88.8%
O=C(CSc1nnc(-c2cc(-c3ccccc3)nc3ccccc23)n1-c1ccccc1)Nc1ccc(C(=O)/C=C/c2ccc(Cl)cc2)cc1 | 84.4%
C/C(=N\O)c1ccc(NC(=O)CSc2nnc(-c3cc(-c4ccc(S(C)(=O)=O)cc4)nc4ccccc34)n2-c2ccccc2)cc1 | 65.2%
COc1ccc(N2CCN(C(=O)c3sc4nc(C)c(Br)c(C)c4c3N)CC2)cc1 | 59.4%
Cc1ccc(C(=O)Nc2cccc(C#Cc3cccc4[nH]nc(N)c34)c2)cc1C(F)(F)F | 36.7%
Cc1ncc(C(=O)Nc2ccc(CN3CCN(C)CC3)c(C(F)(F)F)c2)cc1C#Cc1cnc(N)c2ncccc12 | -9.37% (active)
Fc1cc(Nc2ccc3c(OCCCN4CCOCC4)cccc3n2)ccc1Cl | 33.3%
CC1CCN(C(=O)CCCl)c2ccccc21 (stereo not given) | 75.8%
O=C1/C(=C/c2ccc(F)cc2)CN(C(=O)C(Cl)Cl)C/C1=C\c1ccc(F)cc1 | -83.4% (active)
CS(=O)(=O)c1ccc(NC(=O)c2ccccc2)nc1 | 99.9%
CC(=O)ON1CCCC(P(=O)(OCCSC(=O)C(C)(C)C)OCCSC(=O)C(C)(C)C)C1=O (stereo not given) | -0.776% (active)
Cc1ccc2nc(-c3ccc(C(=O)NNC(=S)Nc4ccccc4)cc3)[nH]c2c1 | 89.8%
